Measurements published in PubChem BioAssay AID1159580 (chemical genetic matrix, 2015).
Among all 5,500 compounds or so, about 2,000 (36%) were called active. Roughly 18% stayed inconclusive and do not appear here. Cut-off read from the data, not from the text of the source: active = normalized growth mostly below about 0.91 (no sharp cut-off); inconclusive = no clear call, values can overlap the other calls; inactive = mostly above about 0.92. The list shows a part of the results.

Assay: chemical genetic growth profiling, strain panel (AID 1159580);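 note: tested at 20 µM; growth read once vehicle control cultures reached saturation at 30 °C; 1 = growth at the plate median or of vehicle wells; lower values mean less growth of the strain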
Settings: growth OD

Measured: normalized growth

Clc1ccc(CSC(Cn2ccnc2)c2ccc(Cl)cc2Cl)cc1 (stereo not given)
active: S. cerevisiae deletion strains, locus YJR075W, strain HOC1, hits give low values 0.0603 | S. cerevisiae deletion strains, locus YKL009W, strain mrt4, hits give low values 0.0877 | S. cerevisiae deletion strains, locus YKL068W, hits give low values 0.0746 | S. cerevisiae deletion strains, locus YKL085W, strain MDH1 (second series), hits give low values 0.0615 | S. cerevisiae deletion strains, locus YKL085W, strain MDH1, hits give low values 0.0615 | S. cerevisiae deletion strains, locus YKL160W, strain elf1, hits give low values 0.065 | S. cerevisiae deletion strains, locus YKL190W, strain CNB1, hits give low values 0.0451 | S. cerevisiae deletion strains, locus YKR001C, strain vps1, hits give low values 0.0681 | S. cerevisiae deletion strains, locus YKR026C, strain gcn3, hits give low values 0.0654 | S. cerevisiae deletion strains, locus YKR091W, strain srl3, hits give low values 0.0606 | S. cerevisiae deletion strains, locus YLL001W, strain dnm1, hits give low values 0.0654 | S. cerevisiae deletion strains, locus YLL026W, hits give low values 0.0574 | S. cerevisiae deletion strains, locus YLL041C, strain sdh2, hits give low values 0.0577 | S. cerevisiae deletion strains, locus YLR027C, strain aat2, hits give low values 0.0604 | S. cerevisiae deletion strains, locus YLR039C, strain RIC1, hits give low values 0.079 | S. cerevisiae deletion strains, locus YLR058C, strain SHM2, hits give low values 0.0452 | S. cerevisiae deletion strains, locus YLR102C, strain apc9, hits give low values 0.0588 | S. cerevisiae deletion strains, locus YLR113W, strain HOG1, hits give low values 0.116 | S. cerevisiae deletion strains, locus YLR221C, strain rsa3, hits give low values 0.0604 | S. cerevisiae deletion strains, locus YLR258W, strain gsy2, hits give low values 0.0614 | S. cerevisiae deletion strains, locus YLR262C, strain YPT6 (second series), hits give low values 0.0789 | S. cerevisiae deletion strains, locus YLR262C, strain YPT6, hits give low values 0.103 | S. cerevisiae deletion strains, locus YLR268W, strain sec22, hits give low values 0.0568 | S. cerevisiae deletion strains, locus YLR320W, strain mms22, hits give low values 0.0761 | S. cerevisiae deletion strains, locus YLR330W, strain CHS5, hits give low values 0.0514 | S. cerevisiae deletion strains, locus YLR342W, strain FKS1 (second series), hits give low values 0.0606 | S. cerevisiae deletion strains, locus YLR342W, strain FKS1, hits give low values 0.0676 | S. cerevisiae deletion strains, locus YLR357W, strain rsc2, hits give low values 0.12 | S. cerevisiae deletion strains, locus YLR370C, strain arc18, hits give low values 0.0635 | S. cerevisiae deletion strains, locus YLR371W, strain rom2, hits give low values 0.0606 | S. cerevisiae deletion strains, locus YLR384C, strain iki3, hits give low values 0.0593 | S. cerevisiae deletion strains, locus YLR418C, strain cdc73, hits give low values 0.0853 | S. cerevisiae deletion strains, locus YML016C, strain PPZ1, hits give low values 0.0444 | S. cerevisiae deletion strains, locus YML032C, strain rad52, hits give low values 0.0643 | S. cerevisiae deletion strains, locus YML120C, strain ndi1, hits give low values 0.0571 | S. cerevisiae deletion strains, locus YML124C, strain tub3, hits give low values 0.0572 | S. cerevisiae deletion strains, locus YMR058W, strain fet3, hits give low values 0.0638 | S. cerevisiae deletion strains, locus YMR078C, strain ctf18, hits give low values 0.0695 | S. cerevisiae deletion strains, locus YMR125W, strain sto1, hits give low values 0.0785 | S. cerevisiae deletion strains, locus YMR129W, hits give low values 0.0574 | S. cerevisiae deletion strains, locus YMR205C, strain PFK2, hits give low values 0.0897 | S. cerevisiae deletion strains, locus YMR223W, strain ubp8, hits give low values 0.0591 | S. cerevisiae deletion strains, locus YMR231W, strain pep5, hits give low values 0.146 | S. cerevisiae deletion strains, locus YMR263W, strain SAP30, hits give low values 0.0544 | S. cerevisiae deletion strains, locus YMR307W, strain GAS1, hits give low values 0.12 | S. cerevisiae deletion strains, locus YNL067W, strain RPL9B, hits give low values 0.0471 | S. cerevisiae deletion strains, locus YNL071W, strain lat1, hits give low values 0.0619 | S. cerevisiae deletion strains, locus YNL128W, strain TEP1, hits give low values 0.0608 | S. cerevisiae deletion strains, locus YNL183C, strain NPR1, hits give low values 0.000263 | S. cerevisiae deletion strains, locus YNL209W, strain ssb2, hits give low values 0.0676 | S. cerevisiae deletion strains, locus YNL233W, strain BNI4, hits give low values 0.0515 | S. cerevisiae deletion strains, locus YNL248C, strain rpa49, hits give low values 0.0789 | S. cerevisiae deletion strains, locus YNL250W, strain rad50, hits give low values 0.0722 | S. cerevisiae deletion strains, locus YNL271C, strain bni1, hits give low values 0.0682 | S. cerevisiae deletion strains, locus YNL298W, strain CLA4, hits give low values 0.0628 | S. cerevisiae deletion strains, locus YNL307C, strain MCK1, hits give low values 0.0686 | S. cerevisiae deletion strains, locus YNL322C, strain KRE1 (second series), hits give low values 0.0666 | S. cerevisiae deletion strains, locus YNL322C, strain KRE1, hits give low values 0.045 | S. cerevisiae deletion strains, locus YNR049C, strain mso1, hits give low values 0.0586 | S. cerevisiae deletion strains, locus YNR052C, strain pop2, hits give low values 0.0598 | S. cerevisiae deletion strains, locus YOL006C, strain TOP1, hits give low values 0.0991 | S. cerevisiae deletion strains, locus YOL012C, strain htz1 0.137 | S. cerevisiae deletion strains, locus YOL147C, strain pex11, hits give low values 0.0557 | S. cerevisiae deletion strains, locus YOR001W, strain rrp6, hits give low values 0.0726 | S. cerevisiae deletion strains, locus YOR061W, strain CKA2, hits give low values 0.0436 | S. cerevisiae deletion strains, locus YOR069W, strain VPS5, hits give low values 0.0456 | S. cerevisiae deletion strains, locus YOR070C, strain gyp1, hits give low values 0.0632 | S. cerevisiae deletion strains, locus YOR080W, strain dia2, hits give low values 0.0638 | S. cerevisiae deletion strains, locus YOR083W, strain WHI5, hits give low values 0.0689 | S. cerevisiae deletion strains, locus YOR106W, strain vam3, hits give low values 0.0699 | S. cerevisiae deletion strains, locus YOR136W, strain idh2, hits give low values 0.0693 | S. cerevisiae deletion strains, locus YOR144C, strain elg1, hits give low values 0.0562 | S. cerevisiae deletion strains, locus YOR184W, strain ser1, hits give low values 0.0618 | S. cerevisiae deletion strains, locus YOR231W, strain MKK1, hits give low values 0.102 | S. cerevisiae deletion strains, locus YOR265W, strain rbl2, hits give low values 0.0591 | S. cerevisiae deletion strains, locus YOR270C, strain vph1, hits give low values 0.111 | S. cerevisiae deletion strains, locus YOR290C, strain snf2, hits give low values 0.0745 | S. cerevisiae deletion strains, locus YOR316C, strain cot1, hits give low values 0.0584 | S. cerevisiae deletion strains, locus YPL051W, strain arl3, hits give low values 0.0666 | S. cerevisiae deletion strains, locus YPL078C, strain atp4, hits give low values 0.0762 | S. cerevisiae deletion strains, locus YPL106C, strain sse1, hits give low values 0.0973 | S. cerevisiae deletion strains, locus YPL240C, strain hsp82, hits give low values 0.0582 | S. cerevisiae deletion strains, locus YPL241C, strain CIN2, hits give low values 0.0455 | S. cerevisiae deletion strains, locus YPL256C, strain CLN2, hits give low values 0.113 | S. cerevisiae deletion strains, locus YPR119W, strain clb2, hits give low values 0.061 | S. cerevisiae deletion strains, locus YPR141C, strain kar3, hits give low values 0.0736 | S. cerevisiae deletion strains, locus YPR163C, strain tif3, hits give low values 0.067 | S. cerevisiae deletion strains, locus YPR167C, strain met16, hits give low values 0.0596 | S. cerevisiae deletion strains, strain wtn01, hits give low values 0.0571 | S. cerevisiae strains, strain wild type, hits give low values 0.0459
